Experimental data taken from PubChem BioAssay (NCATS).
Results filed as inconclusive are left out. Unmarked numbers belong to inactive results. The source made the active and inactive calls. The call rests on the fitted dose curve.

assay: qHTS assay for small molecule disruptors of the mitochondrial membrane potential - 5 hr assay (AID 651755); settings: JC-1-type ratio dye; series mostly up to 92.2 µM; ratio change, negative = disruption: at the top concentration; further: nearly all actives have a fitted effect of over 40% in size
Text: National Center for Advancing Translational Sciences [NCATS]
NIH Chemical Genomics Center [NCGC]
National Institutes of Environmental Health Sciences [NIEHS]
National Toxicology Program [NTP]
Mitochondrial membrane potential (MMP), one of the parameters for mitochondrial function, is generated by mitochondrial electron transport chain that creates an electrochemical gradient by a series of redox reactions. This gradient drives the synthesis of ATP, a crucial molecule for various cellular processes. Measuring MMP in living cells is commonly used to assess the effect of chemicals on mitochondrial function. […] The dye accumulates in the mitochondria of healthy cells as aggregates, with red fluorescence. The mitochondrial potential collapses and the dye can no longer accumulate in the mitochondria and remains in the cytoplasm in monomers, with green fluorescence.
2,000 HepG2 cells in 5 uL/well were dispensed into black, clear-bottom 1536-well plates using a Multidrop Combi (Thermo Scientific) dispenser. The assay plates were incubated overnight at 37C to allow cells to attach to the wells, followed by the transfer of 23 nL compound or DMSO vehicle by a pin tool (Kalypsys). The plates were incubated for 5 hr at 37C and 5% CO2, followed by the addition of 5 uL of 2X Mito-MPS dye (BD Biosciences) into each well using Flying Reagent Dispenser (Aurora Discovery) and then following 30 min incubation at 37C. Fluorescence intensity (490nm excitation and 535nm emission for monomers; and 540nm excitation and 590nm emissions for aggregates) was measured using an Envision plate reader.
On the % scale 0 is the no-effect control and ±100 the full control effect; potency means the concentration at half of the fitted maximal effect.

SMILES	ratio change, negative = disruption	Potency
CCCCOC(=O)c1ccccc1C(=O)OCc1ccccc1	-11.9%	
O=[N+]([O-])c1c(Cl)c(Cl)cc(Cl)c1Cl	7.64%	
COc1ccc(C(c2ccc(OC)cc2)C(Cl)(Cl)Cl)cc1		37.6 µM (active)
CC(C)(c1ccc(O)cc1)c1ccc(O)cc1		33.5 µM (active)
CC(C)(O)C(=O)Nc1ccc([N+](=O)[O-])c(C(F)(F)F)c1		26.6 µM (active)
CN(C)NC(=O)CCC(=O)O	2.23%	
Nc1ccc(Sc2ccc(N)cc2)cc1	-3.57%	
O=[N+]([O-])c1c2ccccc2cc2ccccc12		29.8 µM (active)
Cc1cc(O)ccc1Cl	-18%	
CC(=O)[O][Hg][c]1ccccc1		13.3 µM (active)
COC(C)(C)CCCC(C)C/C=C/C(C)=C/C(=O)OC(C)C (configuration not stated)	-0.678%	
Nc1cccc2c(N)cccc12		5.96 µM (active)
CCCCC(CC)COC(=O)c1ccccc1C(=O)OCC(CC)CCCC (configuration not stated)	5.88%	
CN(C)[C@@H]1C(=O)C(C(N)=O)=C(O)[C@@]2(O)C(=O)C3=C(O)c4c(O)cccc4[C@@](C)(O)[C@H]3[C@H](O)[C@@H]12	4.9%	
Nc1ccc(Cl)cc1N		13.3 µM (active)
Nc1ccc(Cl)cc1	10.5%	
Nc1ccc([N+](=O)[O-])cc1O		37.6 µM (active)
